Screening results from PubChem BioAssay.
CSC inhib – blocks cancer stem cells | cancer stem cell-like cells viability, luminescence | inhibition, % at 7.5 µM | 300,000 compounds, 1.1% hits | AID 2717; in the data active means inhibition above about 75%; inconclusive means no clear call, values can overlap the other calls; tested in HMLE shEcad cells
MPTP block – inhibitors of mitochondrial permeability transition pore; isolated mouse mitochondria, Ca2+ swelling absorbance, 30 min; inhibition, % at 10 µM; 360,000 compounds, 1.4% hits;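 active means inhibition of 50% or more, scaled per plate between neutral and stimulator controls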;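 further: 0% = DMSO wells given calcium and 100% = 1 mM EGTA wells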
Beta cell apopt – blocks beta cell apoptosis; INS-1E cytokine-induced death, ATP luminescence, 48 h; percent of positive-control rescue, neutral wells zero; protection from apoptosis, % (test concentration not listed); 300,000 compounds, 0.8% hits; AID 435005;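 active means Every replicate reaches about 75%, or at least half do and their mean reaches it too, limit read from the data; inconclusive means At least half of replicates reach the limit but their mean does not; inactive means Under half of replicates reach the limit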;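 further: 0% = cytokine-treated negative control wells and 100% = positive control rescue; higher means more ATP so stronger rescue from cytokine killing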
Mdm2 MdmX PPI – inhibitors of human Mdm2/MdmX interaction | O15151+Q00987 | SaOS-2 split-luciferase Mdm2/MdmX complementation, luminescence | inhibition, % at 8 µM | 330,000 compounds, 3% hits | AID 485346;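 active means inhibition of at least 50% at 8 µM in the primary screen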
Target sequence (O15151 whole entry, looked up): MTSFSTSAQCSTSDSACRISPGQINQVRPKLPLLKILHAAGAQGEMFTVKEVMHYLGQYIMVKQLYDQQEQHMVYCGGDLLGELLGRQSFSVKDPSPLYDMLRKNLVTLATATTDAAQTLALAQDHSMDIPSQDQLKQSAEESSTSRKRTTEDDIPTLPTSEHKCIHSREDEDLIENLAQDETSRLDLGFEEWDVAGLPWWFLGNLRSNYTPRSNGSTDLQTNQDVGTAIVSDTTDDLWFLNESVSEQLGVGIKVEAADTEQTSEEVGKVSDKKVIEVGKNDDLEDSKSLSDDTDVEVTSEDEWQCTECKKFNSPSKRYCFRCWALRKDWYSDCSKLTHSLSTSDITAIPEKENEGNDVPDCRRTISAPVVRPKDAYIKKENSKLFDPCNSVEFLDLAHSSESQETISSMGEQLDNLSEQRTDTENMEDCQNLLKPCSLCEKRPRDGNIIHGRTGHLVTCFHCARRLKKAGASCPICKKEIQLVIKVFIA
Target sequence (Q00987 whole entry, looked up): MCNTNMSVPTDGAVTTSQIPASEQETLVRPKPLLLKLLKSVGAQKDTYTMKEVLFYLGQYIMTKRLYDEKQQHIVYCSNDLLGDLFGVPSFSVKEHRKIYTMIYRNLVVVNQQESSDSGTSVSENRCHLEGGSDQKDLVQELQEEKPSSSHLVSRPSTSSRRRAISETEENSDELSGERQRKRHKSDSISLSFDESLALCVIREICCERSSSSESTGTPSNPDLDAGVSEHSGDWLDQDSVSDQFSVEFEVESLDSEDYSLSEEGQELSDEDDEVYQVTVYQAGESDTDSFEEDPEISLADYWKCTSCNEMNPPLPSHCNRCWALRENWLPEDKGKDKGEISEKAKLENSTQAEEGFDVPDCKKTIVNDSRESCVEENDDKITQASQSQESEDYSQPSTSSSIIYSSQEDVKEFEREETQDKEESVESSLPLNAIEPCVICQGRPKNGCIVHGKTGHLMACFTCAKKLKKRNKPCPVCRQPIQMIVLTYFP
Calb FLC – C. albicans growth modulation with fluconazole. C. albicans CaCi-2 (fluconazole-resistant clinical isolate) + fluconazole, Alamar Blue growth, 48 h. AID 1979. growth inhibition, % (test concentration not listed). 300,000 compounds, 0.57% hits;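 active means growth inhibition above about 58% in most replicates, limit read from the data, passing the limit was not always enough; inconclusive means exactly half the replicates above a set limit; inactive means most replicates below a set limit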;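 further: all wells also contain fluconazole at 8 µg/ml as a sub-toxic cotreatment; 0% = median of DMSO wells and 100% = median of geldanamycin control wells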
SKKanGAS inh – blocks kanamycin growth of S. pyogenes SKKanGAS strain; BacTiter-Glo, 6 h; inhibition, % at 7.5 µM; 300,000 compounds, 1.3% hits; AID 1662;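 active means mean replicate score, as percent of positive control median, at least 50; inconclusive means mean below 50 but one replicate at or above 50; inactive means mean and every replicate below 50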;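 further: strain carries kanamycin resistance gene driven by streptokinase promoter and grows in 40 µg/ml kanamycin; loss of luminescence reflects streptokinase promoter inhibition or plain growth inhibition; 0% = median of DMSO wells and 100% = positive control at its reference dose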
Rh123 counter – membrane potential counter-screen of mitochondrial pore inhibitors | isolated mitochondria, Rhodamine 123 fluorescence | 5,000 compounds, 78% hits | inhibition, % at 10 µM | AID 624504 | shares compounds with MPTP block; in the data active means inhibition above about 22%;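 further: 0% = DMSO vehicle and 100% = positive control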
MPTP abs DR – MPTP inhibition, dose response swelling confirmation. 780 compounds, 58% hits. IC50, µM. shares compounds with MPTP block. isolated mitochondria swelling, absorbance; in the data active means IC50 below about 20 µM
MPTP cs DR – MPTP inhibitor counter-screen activity, dose response; shares compounds with MPTP block; isolated mitochondria counterscreen, fluorescence read-out; IC50, µM; 780 compounds, 49% hits; AID 651564; in the data active means IC50 below about 80 µM
* marks the source's active call; other numbers are inactive results; i = inactive; ? = inconclusive; . = not tested or not shown. Only some compounds are listed: those with a hit (about 5.4% of all), similar ones and a draw of the others.

SMILES | CSC inhib | MPTP block | Beta cell apopt | Mdm2 MdmX PPI | Calb FLC | SKKanGAS inh | Rh123 counter | others
NC(=O)Cn1c(S(=O)(=O)Cc2ccccc2)nc2ccccc21 | -9 | -2 | -10 | -14 | 2 | 0 | .
CCN(CC)C(=O)c1ccc(COc2ccc(Cl)c(C)c2)o1 | 6 | 91* | 10 | 4 | -3 | -4 | 85*
O=C(Nc1nc(-c2cc3ccccc3o2)cs1)c1ccc(S(=O)(=O)N2CCCC2)cc1 | 18 | 63* | 72 | 28 | 4 | 14 | 82*
O=C(NCCCNc1ccc(C(F)(F)F)cc1[N+](=O)[O-])c1ccc(Cl)cc1 | 30 | 58* | -4 | 21 | -6 | 17 | 74*
CCOc1ccc(N(Cc2ccc(OC)cc2)C(=O)c2ccco2)cc1 | 10 | 3 | -5 | -4 | 4 | 5 | .
O=C(O)c1ccccc1-c1c2cc(I)c(=O)c(I)c-2oc2c(I)c(O)c(I)cc12 | 21 | 79* | 16 | -3 | . | . | -17
Clc1cccc(Nc2nc(-c3cccnc3)cs2)c1 | 17 | 5 | 3 | -108 | 28 | -24 | .
CCOc1ccccc1CN1CCCC(C(=O)Nc2cccc(-n3cccn3)c2)C1 (configuration not stated) | . | 58* | 1 | 26 | -5 | -8 | 9 | MPTP abs DR=6.8*;MPTP cs DR=18*
COC(C)(C)[C@]12CC(O)(c3ccccc3)ON1[C@H]1CCCCC1N2O (some centres not stated) | 1 | 0 | 3 | 4 | -12 | -5 | .
Cc1ccc(Cl)cc1NC(=O)Nc1cccs1 | 4 | 87* | 8 | 7 | ? | -5 | 86*
CC(C)(C)C1CCC(C(=O)Nc2nccs2)CC1 (configuration not stated) | 8 | 2 | 4 | -7 | -49 | 33 | .
Cc1cc(C)n(CCNC(=O)c2cc(COc3ccc4ncccc4c3)on2)n1 | -8 | 63* | 11 | 26 | 9 | 17 | 37*
CCOC(=O)N1CCC(N(C(=O)Nc2ccc(Cl)c(Cl)c2)C(C)CC)CC1 (configuration not stated) | 15 | 80* | 3 | 23 | -5 | -9 | 95*
O=C(c1ccc(S(=O)(=O)Nc2ccccc2F)cc1)N1CCC1 | -5 | 0 | -4 | -4 | -7 | -3 | .
S=C(Nc1ccc(Nc2ccccc2)cc1)NC1CCCCCC1 | 78* | 63* | 23 | 39 | -5 | 17 | 66*
COC(=O)c1cc(NC(=O)c2cc(-c3ccc(Cl)cc3)oc2C(F)(F)F)ccc1N1CCOCC1 | 40 | 76* | 0 | 43 | 2 | 59* | 80*
Cc1csc2c(N3CCN(C(=O)NC(C)(C)C)CC3)ncnc12 | -1 | 18 | 3 | 26 | -4 | 1 | .
O=C1NC[C@H](CC2CCCCC2)N(CCc2cc(C(F)(F)F)cc(C(F)(F)F)c2)C1=O | . | -1 | . | . | . | . | .
CCCn1c(SCC(=O)Nc2nc3c(s2)CCCC3)nc2c1c(=O)n(C)c(=O)n2C | -9 | 85* | -28 | 40 | 1 | 11 | 33*
CCCCc1c(C(=O)O)cc(OC)cc1C(=O)O | -5 | -1 | -5 | 18 | 1 | -8 | .
O=c1[nH]c(=O)c2cc3ccccc3nc2[nH]1 | . | -2 | . | . | . | . | .
Cn1cc(S(=O)(=O)N2CCc3ccccc32)cc1C(=O)NC(C)(C)C | 1 | 50* | 41 | 12 | 1 | -3 | 80*
COc1cc(/C=N/O)ccc1OCc1ccc(Cl)cc1 | 6 | . | 1 | -186 | ? | -9 | .
c1ccc(CCNc2ncnc3ccccc23)cc1 | -1 | 96* | 100* | -1 | 94* | 6 | 103*
N#C/C(=N\Nc1ccc([N+](=O)[O-])cc1)C(N)=S | 35 | 86* | 39 | -4 | -5 | 27 | 62*
SMILES | CSC inhib | MPTP block | Beta cell apopt | Mdm2 MdmX PPI | Calb FLC | SKKanGAS inh | Rh123 counter | others
Cc1cc(C(=O)NCCC2=CCCCC2)no1 | -3 | -1 | -1 | -8 | -1 | 8 | .
O=C1NC(=O)C(=Cc2ccc(Cl)cc2Cl)S1 | . | 81* | . | . | . | . | 94*
Cc1ccccc1C(=O)c1cccn1CC(=O)NCCC1=CCCCC1 | 1 | -1 | 1 | -5 | 3 | 8 | .
CCCCc1cc(=O)oc2cc(C)cc(O)c12 | -12 | 86* | 0 | 23 | 50 | 11 | 96*
COc1ccc(/C=C/c2nc(-c3ccccc3O)n[nH]2)cc1 | 44 | 56* | 0 | -263 | -15 | -13 | 46*
O=S(=O)(c1ccc(Cl)cc1)N1CCC2(CC1)OCCO2 | 4 | 1 | -4 | -3 | 1 | 2 | .
Cn1c(=O)n(C)c2cc(S(=O)(=O)NCCc3ccccc3)ccc21 | 5 | 59* | -4 | -11 | -4 | 1 | 24*
CC(=O)Nc1ccc(-c2csc(N/N=C\c3ccncc3)n2)cc1 | -2 | 2 | 1 | 15 | 0 | 2 | .
c1ccc(CCCOCCC2CO2)cc1 (configuration not stated) | 1 | . | . | 12 | -3 | 2 | .
O=[N+]([O-])c1ccc2nc(-c3ccc(Cl)cc3)[nH]c2c1 | 22 | 92* | 28 | -158 | -7 | 0 | 86*
Cc1ccc(C)c(N/N=C2\CCCNC2=O)c1 | 7 | 1 | -7 | -9 | -12 | -1 | .
Cc1ccc2nc(/C(C#N)=C\c3ccc(Oc4ccc([N+](=O)[O-])cn4)cc3)[nH]c2c1 | -5 | 65* | 5 | . | . | . | 19 | MPTP abs DR=>100;MPTP cs DR=10*
Nc1nc(N)c2[nH]c(=S)[nH]c2n1 | . | 0 | . | . | . | . | .
NNC(=O)C(=O)Nc1ccc(Cl)c(Cl)c1 | 2 | 1 | -4 | 20 | 7 | 2 | .
CCc1ccccc1Nc1nc(N)nc(CSCC(=O)c2cc(C)n(C)c2C)n1 | -2 | 8 | -4 | 7 | . | 6 | .
Cc1cc(C)c(OCCCCCNCCO)c(C)c1 | 55 | 0 | -6 | 0 | -21 | -13 | .
COc1ccc(OCc2cc(=O)c3ccc4c(c3o2)C=CC(C)(C)O4)cc1OC | 15 | 5 | -9 | 11 | . | . | .
NS(=O)(=O)c1ccc(NC(=O)Nc2ccc(Cl)cc2)cc1 | 3 | 77* | 10 | -36 | 12 | -4 | 85*
